Results filed as inconclusive are left out. The source made the active and inactive calls.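 How the source made its calls: active means viability below 80% at one or more tested concentrations, flagged as toxic; inconclusive means replicate runs disagree on whether the viability criterion is met; inactive means viability at or above 80% at every dose.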

This test is described as follows: viability reduction of Vero E6 cells – cell-based, M17 leucyl aminopeptidase campaign, cytotoxicity control for P. falciparum PFM17LAP inhibitor project, dose response (AID 588707). Particulars: CellTiter-Glo luminescence, 72 h; series mostly up to 50 µM.
With `Cc1cc(SCC(=O)Nc2ccccc2C(=O)O)nc2ccccc12`, the molecule was classed as inactive. As for `O=C(Nc1ccc(Cl)cc1)Nc1ccccc1C(=O)O`, the entry is “inactive”; as for `COC(=O)c1ccccc1NC(=O)c1cc2cc3ccc(C)cc3nc2s1`, “inactive”.

For `O=C1OCCC1Sc1nnc(NC2CCCCC2)s1` (configuration not stated), the molecule was called inactive. As for `COC(=O)c1cc(OC)c(OC)cc1NC(=O)c1sc2nc(C)ccc2c1N`, the entry is “inactive”. As for `O=C(CSc1nccc(=O)[nH]1)Nc1ccc(N2CCOCC2)cc1`, the entry is “inactive”. As for `O=C(CSc1nc(O)cc(=O)[nH]1)Nc1ccccc1`, the entry is “inactive”; as for `NC(N)=NCCC[C@H](N)C(=O)NO`, “inactive”; as for `O=C(CSc1ccccc1)Nc1cccc2c1C(=O)NC2=O`, “inactive”. Consider `Cc1ccc(NC(=O)CSc2nc(O)cc(=O)n2Cc2ccccc2)cc1`, for which the outcome was inactive. For `COC(=O)c1c(NC(=O)c2ccccc2C(=O)O)sc2c1CCCC2`, the result was inactive. As for `COc1ccc(-c2nnc(NC(=O)C3CC(C)=C(C)CC3C(=O)O)s2)cc1` (configuration not stated), the molecule was classed as inactive.

With `COC(=O)c1c(NC(=O)C2CCCCC2C(=O)O)sc2c1CCC(c1ccccc1)C2` (configuration not stated), the molecule was called inactive.

Regarding `O=C(CSc1nccc(=O)[nH]1)Nc1ccc(Oc2ccccc2)cc1`, the molecule was called inactive. As for `Cc1cc(=O)[nH]c(SCC(=O)Nc2ccccc2)n1`, the entry is “inactive”; as for `COC(=O)c1ccccc1NC(=O)c1ccc2c(Cl)c3c(nc2c1)CCC3`, “inactive”. Take `CC(C)C[C@H](N)C(=O)NO`: the call was inactive. Take `CC1=C(C)CC(C(=O)Nc2nc(-c3cc(C)ccc3C)c(C)s2)C(C(=O)O)C1` (configuration not stated): the molecule was classed as inactive.

In the case of `COc1cc(NC(=O)CSc2ccccc2)c(C(=O)O)cc1OC`, the molecule was called inactive.

Regarding `O=C(O)c1ccccc1C(=O)Nc1nc2c(s1)CCCC2`, the call was inactive. As for `N[C@@H](Cc1c[nH]c2ccccc12)C(=O)NO`, the entry is “inactive”; as for `COC(=O)c1c(NC(=O)C2CC=CCC2C(=O)O)sc(C)c1-c1ccc(C)cc1` (configuration not stated), “inactive”.

The values are drawn from PubChem BioAssay AID588707 (Southern Research Specialized Biocontainment Screening …, 2011).
